Results filed as inconclusive are left out. A call without a number means that no potency is given here. Unmarked numbers belong to inactive results. Activity calls are given as the source filed them. Calls follow the shape of the dose curve; as a rule, active = well fitted cell-killing curve with a large enough effect; inconclusive = small, poorly fitted or top-dose-only effect, or effect the other way; inactive = flat fitted curve, though single readings scatter.
Potency is read from the fitted curve at half-maximal effect.

The first assay deals with Hek293T. As to the kind of experiment: Primary qHTS to identify gynecologic anti-cancer compounds using libraries of approved drugs and bioactive compounds (AID 1345084). Also: nearly all actives have a fitted effect of over 55% in size. Particulars: Gynecologic cancer cell panel viability, ATPlite luminescence, 48 h, control line for the selectivity index; series mostly up to 57.5 µM. The method, boiled down:
(§1)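 ATP-based viability (ATPlite), 1,000 cells/well, 16 h pre-incubation, 48 h compound at 37 C, 5% CO2, 15 min RT before read.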
In the case of `CN[C@@H]1[C@@H](O)[C@@H](O[C@@H]2[C@@H](O)[C@H](O[C@H]3O[C@@H]([C@@H](C)NC)CC[C@H]3N)[C@@H](N)C[C@H]2N)OC[C@]1(C)O`, the Potency result was “inactive”.

Regarding `C[N+]1(C)[C@@H]2CC[C@H]1CC(OC(=O)C(O)c1ccccc1)C2` (stereo not given in full), the Potency result was “inactive”.

For the molecule `CCNC(=O)[C@@H]1CCCN1C(=O)[C@H](CCCN=C(N)N)NC(=O)[C@H](CC(C)C)NC(=O)[C@@H](CC(C)C)NC(=O)[C@H](Cc1ccc(O)cc1)NC(=O)[C@H](CO)NC(=O)[C@H](Cc1c[nH]c2ccccc12)NC(=O)[C@H](Cc1cnc[nH]1)NC(=O)[C@@H]1CCC(=O)N1`, the Potency result is “inactive”.

Consider `CC(CCC1(O)OC2CC3C4CC=C5CC(O[C@@H]6O[C@H](CO)[C@@H](O[C@@H]7O[C@H](CO)[C@@H](O)[C@H](O)[C@H]7O)[C@H](O)[C@H]6O[C@@H]6O[C@@H](C)[C@H](O)[C@@H](O)[C@H]6O)CCC5(C)C4CCC3(C)C2C1C)CO[C@@H]1O[C@H](CO)[C@@H](O)[C@H](O)[C@H]1O` (stereo not given in full), for which the activity change, negative = cytotoxicity is 1.54% [at 11.6 µM].

On to `CN([C@H]1c2cc(OCCCC(F)(F)F)ccc2OC(C)(C)[C@@H]1O)S(C)(=O)=O`, for which the Potency result was “inactive”.

For `Cn1c(NC[C@@H](N)Cc2ccccc2)nc(-c2ccncc2)c(-c2ccc3ccccc3c2)c1=O`, the Potency entry was “inactive”.

For the molecule `CCCCC(=O)N(Cc1ccc(-c2ccccc2-c2nn[nH]n2)cc1)C(C(=O)O)C(C)C` (stereo not given), the Potency entry is “inactive”.

Regarding `Nc1nc(NCC2CCC(CNS(=O)(=O)c3cccc4ccccc34)CC2)nc2ccccc12` (stereo not given), the Potency entry was “inactive”.

As to `COc1ccc(NS(=O)(=O)c2sc3ccc(Cl)cc3c2C)cc1N1CCNCC1`, the Potency result was “inactive”.

Take `CCCCc1nc(Cl)c(CO)n1Cc1ccc(-c2ccccc2-c2nnn[nH]2)cc1`: the Potency result is “inactive”.

For `CCC(=O)c1cc(-c2ccc(Cl)cc2)n(-c2ccc(S(N)(=O)=O)cc2)c1C`, the Potency result was “inactive”.

Regarding `Cc1nnsc1C(=O)Nc1ccc(-n2nc(C(F)(F)F)cc2C(F)(F)F)cc1`, the Potency result was “inactive”.

For `Cc1cc(C)c(NC(=O)N(Cc2ccc3c(c2)Cc2ccccc2-3)C2CCCCCC2)c(C)c1`, the Potency entry was “inactive”.

As for `Fc1ccccc1CNCc1ccc(-c2ccnc3[nH]ccc23)cc1`, the Potency result is “inactive”.

`CN(Cc1ccc(C(=O)O)cc1)c1ccc(OCc2c(-c3c(Cl)cccc3Cl)noc2C2CC2)nc1C(F)(F)F`: the Potency entry is “inactive”.

Take `Cc1nc(C)c2c(n1)N(Cc1ccc(-c3ccccc3-c3nn[nH]n3)cc1)C(=O)CC2`: the Potency result is “inactive”.

For the molecule `N#C[C@@H]1C[C@@H]2C[C@@H]2N1C(=O)[C@@H](N)C12CC3CC(CC(O)(C3)C1)C2`, the Potency entry is “inactive”.

As to `CS(=O)(=O)c1ccc(-c2cn3ccccc3n2)cc1`, the Potency was 17.8 µM (active).

As to `CCCCOc1ccc(-c2cncc(C(=O)NCc3cccnc3N3CCOCC3)c2)cc1Cl`, the Potency result is “inactive”.

With `CC[C@H]1OC(=O)[C@H](C)[C@@H](O[C@H]2C[C@@](C)(OC)[C@@H](O)[C@H](C)O2)[C@H](C)[C@@H](O[C@@H]2O[C@H](C)C[C@H](N(C)C)[C@H]2O)[C@](C)(O)C[C@@H](C)/C(=N/OCOCCOC)[C@H](C)[C@@H](O)[C@]1(C)O`, the Potency entry was “inactive”.

Turning to `C[C@@H](O[C@H]1OCCN(Cc2n[nH]nc2CN(C)C)[C@H]1c1ccc(F)cc1)c1cc(C(F)(F)F)cc(C(F)(F)F)c1`, the Potency entry was “inactive”.

On to `Cc1cc(CN)cc(C)c1NC(=O)c1ccc(-c2cc(Cl)ccc2Cl)o1`, for which the Potency entry was “inactive”.

As for `CCCCc1nc(C)c(CC(=S)N(C)C)c(=O)n1Cc1ccc(-c2ccccc2-c2nn[nH]n2)cc1`, the Potency result is “inactive”.

As to `CC(=O)N1CCN([C@H]2CCN(C(=O)N(C)[C@H](C)c3cc(C(F)(F)F)cc(C(F)(F)F)c3)[C@@H](c3ccc(F)cc3C)C2)CC1`, the Potency entry is “inactive”.

In the case of `CC1(C)SC2C(NC(=O)[C@H](C(=O)O)c3ccsc3)C(=O)N2C1C(=O)O` (stereo not given in full), the Potency entry was “inactive”.

Consider `COc1c(N2CC3CCCNC3C2)c(F)cc2c(=O)c(C(=O)O)cn(C3CC3)c12` (stereo not given), for which the Potency result was “inactive”.

For the molecule `CO[C@@H]1[C@@H](O[C@H]2O[C@@H](C)[C@H](O[C@@H]3C[C@](C)(O)[C@H](O)[C@@H](C)O3)[C@@H](N(C)C)[C@@H]2O)[C@@H](CC=O)C[C@@H](C)[C@@H](O[C@H]2CC[C@H](N(C)C)[C@H](C)O2)/C=C/C=C/C[C@@H](C)OC(=O)C[C@H]1O`, the Potency entry is “inactive”.

Take `CC1OC2O[C@H]3[C@@H](OCC(O)[C@H]3O)OC(=O)C34CCC(C)(C)CC3C3=CCC5C6(C)CC(O)C(OC7OC(CO)C(O)C(O)C7O[C@@H]7OC[C@H](OC(=O)CC(C)(O)CC(=O)OC1C(OC1OCC(O)C(O)C1O)C2O)[C@@H](O)[C@H]7O)C(C)(CO)C6CCC5(C)C3(C)CC4` (stereo not given in full): the Potency result is “inactive”.

With `Cc1ccn(-c2cc(Cl)ccc2[C@@H](Oc2cc(-c3ccc(C[C@H](N)C(=O)O)cc3)nc(N)n2)C(F)(F)F)n1`, the Potency entry was “inactive”.

A further assay has as its system JEG-3. The assay is described as above. Particulars: Gynecologic cancer cell panel viability, ATPlite luminescence, 48 h; series mostly up to 57.5 µM. In a few lines: as §1
`CN[C@@H]1[C@@H](O)[C@@H](O[C@@H]2[C@@H](O)[C@H](O[C@H]3O[C@@H]([C@@H](C)NC)CC[C@H]3N)[C@@H](N)C[C@H]2N)OC[C@]1(C)O`: the Potency result is “inactive”.

As to `C[N+]1(C)[C@@H]2CC[C@H]1CC(OC(=O)C(O)c1ccccc1)C2` (stereo not given in full), the Potency entry is “inactive”.

As to `O=C(c1ccc(F)c(F)c1Nc1ccc(I)cc1F)N1CC(O)([C@@H]2CCCCN2)C1`, the Potency entry is “inactive”.

On to `CCNC(=O)[C@@H]1CCCN1C(=O)[C@H](CCCN=C(N)N)NC(=O)[C@H](CC(C)C)NC(=O)[C@@H](CC(C)C)NC(=O)[C@H](Cc1ccc(O)cc1)NC(=O)[C@H](CO)NC(=O)[C@H](Cc1c[nH]c2ccccc12)NC(=O)[C@H](Cc1cnc[nH]1)NC(=O)[C@@H]1CCC(=O)N1`, for which the Potency entry was “inactive”.

Turning to `CC(CCC1(O)OC2CC3C4CC=C5CC(O[C@@H]6O[C@H](CO)[C@@H](O[C@@H]7O[C@H](CO)[C@@H](O)[C@H](O)[C@H]7O)[C@H](O)[C@H]6O[C@@H]6O[C@@H](C)[C@H](O)[C@@H](O)[C@H]6O)CCC5(C)C4CCC3(C)C2C1C)CO[C@@H]1O[C@H](CO)[C@@H](O)[C@H](O)[C@H]1O` (stereo not given in full), the activity change, negative = cytotoxicity is -6.68% [at 11.6 µM].

In the case of `CN([C@H]1c2cc(OCCCC(F)(F)F)ccc2OC(C)(C)[C@@H]1O)S(C)(=O)=O`, the Potency result was “inactive”.

For `CC1(CO)CCCC2(C)C1C(OC(=O)c1ccccc1)C=C1C(=O)OCC12O` (stereo not given), the Potency entry was “inactive”.

Consider `Cn1c(NC[C@@H](N)Cc2ccccc2)nc(-c2ccncc2)c(-c2ccc3ccccc3c2)c1=O`, for which the Potency result was “inactive”.

`CCCCC(=O)N(Cc1ccc(-c2ccccc2-c2nn[nH]n2)cc1)C(C(=O)O)C(C)C` (stereo not given): the Potency entry was “inactive”.

As for `Nc1nc(NCC2CCC(CNS(=O)(=O)c3cccc4ccccc34)CC2)nc2ccccc12` (stereo not given), the Potency entry was “inactive”.

`COc1ccc(NS(=O)(=O)c2sc3ccc(Cl)cc3c2C)cc1N1CCNCC1`: the Potency result is “inactive”.

On to `CCCCc1nc(Cl)c(CO)n1Cc1ccc(-c2ccccc2-c2nnn[nH]2)cc1`, for which the Potency result was “inactive”.

Regarding `CCC(=O)c1cc(-c2ccc(Cl)cc2)n(-c2ccc(S(N)(=O)=O)cc2)c1C`, the Potency entry was “inactive”.

`Cc1cc(N=Nc2ccc(S(=O)(=O)Nc3ccccn3)cc2)c(N)cc1O`: the Potency entry is “inactive”.

`Cc1nnsc1C(=O)Nc1ccc(-n2nc(C(F)(F)F)cc2C(F)(F)F)cc1`: the Potency result was “inactive”.

`Cc1cc(C)c(NC(=O)N(Cc2ccc3c(c2)Cc2ccccc2-3)C2CCCCCC2)c(C)c1`: the Potency result was “inactive”.

As to `Fc1ccccc1CNCc1ccc(-c2ccnc3[nH]ccc23)cc1`, the Potency entry is “inactive”.

For `CN(Cc1ccc(C(=O)O)cc1)c1ccc(OCc2c(-c3c(Cl)cccc3Cl)noc2C2CC2)nc1C(F)(F)F`, the Potency result was “inactive”.

For `Cc1nc(C)c2c(n1)N(Cc1ccc(-c3ccccc3-c3nn[nH]n3)cc1)C(=O)CC2`, the Potency entry is “inactive”.

On to `N#C[C@@H]1C[C@@H]2C[C@@H]2N1C(=O)[C@@H](N)C12CC3CC(CC(O)(C3)C1)C2`, for which the Potency result is “inactive”.

For `CS(=O)(=O)c1ccc(-c2cn3ccccc3n2)cc1`, the Potency was 7.08 µM (active).

Consider `CCCCOc1ccc(-c2cncc(C(=O)NCc3cccnc3N3CCOCC3)c2)cc1Cl`, for which the Potency entry is “inactive”.

Take `C=CC(=O)N1CCN(C(=O)c2cc(-c3cc(Cl)ccc3Cl)c(Cl)cc2OC)CC1`: the Potency entry is “inactive”.

In the case of `CC[C@H]1OC(=O)[C@H](C)[C@@H](O[C@H]2C[C@@](C)(OC)[C@@H](O)[C@H](C)O2)[C@H](C)[C@@H](O[C@@H]2O[C@H](C)C[C@H](N(C)C)[C@H]2O)[C@](C)(O)C[C@@H](C)/C(=N/OCOCCOC)[C@H](C)[C@@H](O)[C@]1(C)O`, the Potency entry is “inactive”.

For `C[C@@H](O[C@H]1OCCN(Cc2n[nH]nc2CN(C)C)[C@H]1c1ccc(F)cc1)c1cc(C(F)(F)F)cc(C(F)(F)F)c1`, the Potency result is “inactive”.

`Cc1cc(CN)cc(C)c1NC(=O)c1ccc(-c2cc(Cl)ccc2Cl)o1`: the Potency result is “inactive”.

`CCCCc1nc(C)c(CC(=S)N(C)C)c(=O)n1Cc1ccc(-c2ccccc2-c2nn[nH]n2)cc1`: the Potency result is “inactive”.

For the molecule `CC(=O)N1CCN([C@H]2CCN(C(=O)N(C)[C@H](C)c3cc(C(F)(F)F)cc(C(F)(F)F)c3)[C@@H](c3ccc(F)cc3C)C2)CC1`, the Potency entry was “inactive”.

In the case of `CC1(C)SC2C(NC(=O)[C@H](C(=O)O)c3ccsc3)C(=O)N2C1C(=O)O` (stereo not given in full), the Potency result was “inactive”.

On to `Cc1cc(C)c(-c2csc(NC(=O)c3ccccc3)n2)c(C)c1`, for which the Potency entry is “inactive”.

As to `COc1c(N2CC3CCCNC3C2)c(F)cc2c(=O)c(C(=O)O)cn(C3CC3)c12` (stereo not given), the Potency result was “inactive”.

As to `COc1cc(N2CCN(C(C)=O)CC2)ccc1Nc1ncc(Cl)c(Nc2ccc(N3CCN(C(C)=O)CC3)cc2OC)n1`, the Potency result is “inactive”.

Take `CN(CC(=O)N(Cc1ccc(C2CCCCC2)cc1)c1ccc(C(=O)O)cc1)S(=O)(=O)c1c(F)c(F)c(F)c(F)c1F`: the Potency was 25.1 µM (active).

Turning to `CO[C@@H]1[C@@H](O[C@H]2O[C@@H](C)[C@H](O[C@@H]3C[C@](C)(O)[C@H](O)[C@@H](C)O3)[C@@H](N(C)C)[C@@H]2O)[C@@H](CC=O)C[C@@H](C)[C@@H](O[C@H]2CC[C@H](N(C)C)[C@H](C)O2)/C=C/C=C/C[C@@H](C)OC(=O)C[C@H]1O`, the Potency result is “inactive”.

For the molecule `COCCNCc1ccc(-c2cc3nccc(Oc4ccc(NC(=S)NC(=O)Cc5ccc(F)cc5)cc4F)c3s2)nc1`, the Potency entry was “inactive”.

Consider `Cc1ccn(-c2cc(Cl)ccc2[C@@H](Oc2cc(-c3ccc(C[C@H](N)C(=O)O)cc3)nc(N)n2)C(F)(F)F)n1`, for which the Potency entry was “inactive”.

The values above are taken from PubChem BioAssay (NCATS).
